Yeast superoxide: yeast age-related superoxide inhibition as caloric restriction mimetic; superoxide response (% of plate mean), % at 10 µM; AID 2690; S. cerevisiae aged cells, superoxide DHE fluorescence; stronger effect = lower value; actives 0.18% (n = 330,000);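 active means superoxide response under a set limit, about three screen SD below normal, cut at about 65% in these data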;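 further: yeast aged for seven days with compound at 30 °C before DHE staining; 100% = average MFI of all compound-treated wells on the plate with controls excluded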
ALR H2O2 inh: inhibitors of human sulfhydryl oxidase ALR. P55789. purified ALR, DTT oxidation, H2O2 HRP-luminol luminescence. inhibition, % (concentration not given with the values). actives 3.8% (n = 290,000);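 active means mean replicate inhibition above about 79%, with every replicate also reaching it, limit read from the data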
APOBEC3G inh: APOBEC3G (human) deaminase inhibition | recombinant A3G, ssDNA deamination FAM/TAMRA fluorescence | inhibition, % at 20 µM | actives 0.28% (n = 330,000) | Q9HC16;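 active means inhibition of at least 40% at 20 µM, with no more than 30% in the related APOBEC3A deaminase screen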;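 further: plate controls were DMSO wells with A3G for no effect and wells lacking A3G enzyme for full effect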
NRP1-CendR mod: alters CendR peptide binding to human NRP-1; O14786; AID 602438; actives 0.85% (n = 360,000); FAM-RPARPAR peptide binding to NRP-1, fluorescence polarization; inhibition, % at 25 µM;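 active means inhibition or corrected inhibition above about 18%, plus a signal ratio from 0.5 to 1.5, limit read from the data, passing the limit was not always enough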
Target sequence (O14786 whole entry, looked up): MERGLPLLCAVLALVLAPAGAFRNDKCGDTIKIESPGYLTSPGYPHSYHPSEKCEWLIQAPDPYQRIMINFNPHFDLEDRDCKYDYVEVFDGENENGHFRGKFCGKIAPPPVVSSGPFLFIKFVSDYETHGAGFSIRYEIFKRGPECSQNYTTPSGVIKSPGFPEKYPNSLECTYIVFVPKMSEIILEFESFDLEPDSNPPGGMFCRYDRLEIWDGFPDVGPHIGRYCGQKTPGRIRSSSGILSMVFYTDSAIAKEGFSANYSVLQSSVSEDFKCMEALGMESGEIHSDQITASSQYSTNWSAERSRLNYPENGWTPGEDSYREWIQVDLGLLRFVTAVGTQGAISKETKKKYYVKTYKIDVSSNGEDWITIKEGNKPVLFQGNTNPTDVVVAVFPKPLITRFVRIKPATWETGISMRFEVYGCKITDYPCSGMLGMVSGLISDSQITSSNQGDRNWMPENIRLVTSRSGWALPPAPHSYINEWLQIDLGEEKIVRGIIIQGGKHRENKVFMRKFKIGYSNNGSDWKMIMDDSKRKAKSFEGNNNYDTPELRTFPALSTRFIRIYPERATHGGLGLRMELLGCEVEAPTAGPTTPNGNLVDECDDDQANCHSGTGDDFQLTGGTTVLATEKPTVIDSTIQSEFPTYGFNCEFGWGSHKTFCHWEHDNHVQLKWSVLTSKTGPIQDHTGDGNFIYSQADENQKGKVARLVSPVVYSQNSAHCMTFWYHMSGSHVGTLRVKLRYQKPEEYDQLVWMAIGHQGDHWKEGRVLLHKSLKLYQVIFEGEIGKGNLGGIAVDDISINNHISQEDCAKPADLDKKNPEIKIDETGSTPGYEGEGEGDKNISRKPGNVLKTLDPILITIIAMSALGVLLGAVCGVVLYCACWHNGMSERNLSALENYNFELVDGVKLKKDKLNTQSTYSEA
PfM18AAP inh: PfM18AAP enzyme inhibition; recombinant PfM18AAP, H-Glu-NHMec fluorogenic cleavage; inhibition, % at 7.35 µM; actives 1.2% (n = 290,000); AID 1822;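 active means inhibition above the campaign mean inhibition over all tested compounds plus 3 SD, cut at about 28% in these data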;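 further: 0% = plate median of test compound wells and 100% = 2 mM ZnCl2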
A3A deaminase: inhibitors of human APOBEC3A DNA deaminase. inhibition, % at 20 µM. AID 493011. recombinant A3A, FAM/TAMRA ssDNA deamination fluorescence. actives 0.41% (n = 330,000). P31941;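 active means at least 40% inhibition at 20 µM here, with at most 30% in a related deaminase screen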;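 further: plate controls were A3A with DMSO for no effect and wells lacking A3A enzyme for full effect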
Starred values were filed as active, the others as inactive; · = not tested or not shown. Only some compounds are listed: those with a hit (about 5.2% of all), similar ones and a draw of the others.

SMILES	Yeast superoxide	ALR H2O2 inh	APOBEC3G inh	NRP1-CendR mod	PfM18AAP inh	A3A deaminase
CCOc1ccccc1NC(=O)C(Sc1nnnn1C)c1ccccc1 (stereo not drawn)	100	-10	-9	0	2	-2
CC[n+]1c(/C=C/c2ccc(N(C)C)cc2)ccc2ccccc21	90	98*	·	-42	5	·
O=C(Nc1cc(S(=O)(=O)N2CCOCC2)ccc1N1CCOCC1)c1ccccc1Cl	110	-3	-4	7	·	2
N#Cc1nc(-c2ccccc2F)oc1NCCN1CCOCC1	99	96*	-7	0	-5	-3
CCc1cccc(NC(=O)CC2Oc3ccccc3NC2=O)c1 (stereo not drawn)	103	1	-4	3	-6	-1
Cc1cc(Nc2ccccc2)n(-c2ccccc2)n1	109	98*	-5	-8	4	-3
O=C(O)c1cc(-c2ccc(/C=c3\sc4nc5ccc(Br)cc5n4c3=O)o2)ccc1Cl	95	93*	·	·	20	·
CCOc1ccc(S(=O)(=O)Nc2ccc(C(=O)N/N=C/c3c(C)nn(-c4ccccc4)c3N3CCCC3)cc2)cc1	106	1	-8	21*	-15	-3
COc1cccc(C2C=C(c3ccc(Br)s3)Nc3ncnn32)c1OC (stereo not drawn)	103	1	-4	-181	32*	-3
Cc1oc(-c2ccc(Cl)cc2)nc1CS(=O)CC(=O)NCc1ccco1 (stereo not drawn)	82	99*	-3	1	-3	-5
COc1ccc(NC(=O)CN2C(=O)CSc3ncccc32)cc1	100	-10	2	6	11	-2
Cc1cccc(C)c1NC(=O)CCCSc1nnc(-c2ccc(F)cc2)n1-c1ccccc1	104	96*	-10	-12	-11	-1
Cc1ccc(S(=O)(=O)N(CC(O)CN2C(=O)NC(C)(C)C2=O)c2cccc(C)c2)cc1 (stereo not drawn)	93	-3	-5	0	1	-1
CSc1cccc(NC(=S)N(CCCN2CCCC(C)C2)Cc2cccs2)c1 (stereo not drawn)	96	-61	0	2	-3	4
COc1ccc(/C=C2/C(=O)N(c3c(F)c(F)c(F)c(F)c3F)N=C2C)cc1	99	90*	2	-1	16	-8
CCCCOc1cccc(NC(=O)CSc2nccn2C)c1	88	99*	0	-4	-17	1
CNC(=O)c1c(NC(=O)C2=COCCO2)sc2c1CCCC2	103	81*	-3	4	0	-3
O=C(Nc1c(Cl)cc(Cl)cc1C(=O)NCCN1CCOCC1)c1cccc([N+](=O)[O-])c1	108	99*	-3	-2	0	-1
Cn1c(NCCCO)nc2ccccc21	102	2	-5	-19	8	1
CCOC(=O)N1CCN(C(=O)C2CCN(C(=O)c3ccc([N+](=O)[O-])cc3)CC2)CC1	106	-5	-8	12	0	6
Cc1ccc2nc(N(CCN3CCOCC3)C(=O)CCS(=O)(=O)c3ccccc3)sc2c1	107	9	-6	12	·	-5
CCC(C)Sc1nnc(Cc2cc(=O)[nH]c(=O)[nH]2)n1-c1ccc(F)cc1 (stereo not drawn)	98	98*	-6	12	-8	-3
CC(C)NC(=O)NC(=O)CSc1ccc(S(=O)(=O)N2CCCC2)cn1	99	·	-6	5	·	2
COCCN1C2=C(C(=O)CC(C)(C)C2)C(c2ccc(O)c(OC)c2)C2=C1CC(C)(C)CC2=O	79	22	-9	9	8	-8
CCc1ccc(OCC(O)CN2CCN(c3ccc(OC)cc3)CC2)cc1 (stereo not drawn)	88	94*	-1	3	11	-1
SMILES	Yeast superoxide	ALR H2O2 inh	APOBEC3G inh	NRP1-CendR mod	PfM18AAP inh	A3A deaminase
O=C(CCN1CCOCC1)c1ccc(Cl)cc1	100	96*	-6	13	-3	-3
COc1ccc(N2CCN(c3nc4ccc(C)cn4c(=O)c3C=O)CC2)cc1	72	81*	-6	-7	-6	-2
C=CCN(c1ccccc1)S(=O)(=O)c1cc2c(cc1C)N(C)CCO2	81	97*	-8	-1	5	-7
COc1cccc(NC(=S)N(CCCN2CCOCC2)C(C)c2cc3cccc(OC)c3o2)c1 (stereo not drawn)	87	-6	-8	4	9	1
C=C1CCN([C@@H](Cc2ccccc2)C(=O)Nc2ccc(OC)cc2)S(=O)(=O)c2ccccc21	105	-25	-12	27*	·	-1
COc1cccc(N2CCN(C(=O)CCC(=O)c3ccc(Cl)s3)CC2)c1	93	57	-9	-9	·	-8
O=C(CSc1nc2ccccc2n1Cc1ccccc1Cl)N/N=C/c1ccccc1C(=O)O	99	·	-6	40*	2	-2
CCN1CCN(c2ccc(S(=O)(=O)N3CCCCC3)cc2NC(=O)c2ccc(C)c(C)c2)CC1	·	·	·	-15	·	·
CC(=O)Nc1ccc(N=Cc2ccc[nH]2)cc1	88	98*	-6	3	-15	-3
CSc1nnnn1-c1ccc(Cl)cc1	109	-7	-7	3	-11	-3
Cc1ccc(C2(C)NC(=O)N(CC(=O)Nc3ccccc3N3CCCC3)C2=O)cc1 (stereo not drawn)	93	77*	5	4	·	-3
CN(Cc1ccccc1)S(=O)(=O)c1ccc(Cl)c(C(=O)NCCc2ccccn2)c1	92	-1	-6	12	5	-1
CCN(c1ccc(F)cc1)S(=O)(=O)c1cccc2nsnc12	96	-1	2	6	-6	3
CCOC(=O)c1c(-c2cccc([N+](=O)[O-])c2)csc1NC(=O)CCCOc1ccccc1OC	·	·	·	33*	5	·
O=C(CCc1c[nH]c2ccccc12)N1CCN(c2ccc(O)cc2)CC1	103	-8	10	1	31*	0
CCCN1CCC(C)(C(=O)Nc2ccccc2Oc2ccccc2)C1 (stereo not drawn)	·	·	·	6	·	·
O=C(COc1ccccc1Cl)Nc1cccnc1	117	-9	0	4	3	0
COC(=O)[C@H](Cc1c[nH]c2ccccc12)NCc1cccc(B(O)O)c1	·	·	·	-4	·	·
O=C(NC(=S)NCc1nc2ccccc2[nH]1)c1ccc(F)cc1	85	76*	-12	3	-11	-5

Screening results deposited in PubChem BioAssay by several laboratories.
